High-throughput results: PubChem, National Center for Advancing Translational Sciences (NCATS)
D3 ag = D3 dopamine receptor (human) agonism | P35462 | AID 652048 | D3R DiscoveRx beta-arrestin cells, luminescence, 90 min | 0.58% of 410,000 active | max activation, %; in the data active = max activation above about 30%; note: 0% is about no effect
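Cells at 1500/well, incubated overnight, then treated with pinned compounds (dopamine as control) for 90 min at 37 degrees C. DiscoveRx reagent added for 30 - 60 minutes at room temperature; luminescence read.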
GLP-1R agonist = GLP-1 receptor (human) agonism; P43220; HEK293 GLP-1R CRE-luciferase, luminescence, 4-6 h; cells express a hypersensitive GLP-1R form; Potency, µM (series often up to 45.6 µM), without a hit: at the highest dose activation, most hits filed as activators; 0.007% of 380,000 active; note: potency is the fitted concentration of half-maximal effect; % of control where 0% means no effect
Target sequence (P43220 whole entry, looked up): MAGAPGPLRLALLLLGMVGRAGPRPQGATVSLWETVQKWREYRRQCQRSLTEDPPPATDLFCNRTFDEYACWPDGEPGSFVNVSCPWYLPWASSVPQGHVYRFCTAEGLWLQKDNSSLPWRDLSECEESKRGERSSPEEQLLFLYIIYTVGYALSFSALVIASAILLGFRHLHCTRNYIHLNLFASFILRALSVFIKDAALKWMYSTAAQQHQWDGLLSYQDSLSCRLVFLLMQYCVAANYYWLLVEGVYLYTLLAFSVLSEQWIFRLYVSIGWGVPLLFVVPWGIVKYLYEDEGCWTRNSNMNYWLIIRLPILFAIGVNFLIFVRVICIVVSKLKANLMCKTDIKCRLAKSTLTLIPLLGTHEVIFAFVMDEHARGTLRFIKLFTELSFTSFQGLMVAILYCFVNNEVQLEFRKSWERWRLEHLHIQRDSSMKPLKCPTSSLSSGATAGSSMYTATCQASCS
D3 antag = antagonists of human D3 dopamine receptor; P35462; D3R cells, DiscoveRx beta-arrestin luminescence, antagonist mode; stronger effect = lower value; max response, negative = inhibition, %; 2.5% of 360,000 active; AID 652054; in the data active = max response below about -50%; inconclusive = no clear call, values can overlap the other calls; note: % is set by controls: 0 for no effect and ±100 for the full control effect
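Cells expressing the human receptor were seeded at 1500 cells/well, incubated overnight at 37 degrees C in 5% CO2, then exposed to library compounds with dopamine controls for 90 minutes at 37 degrees C before luminescent detection.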
GLP1R inv ag = acts as inverse agonist at human GLP-1 receptor. P43220. HEK293 GLP-1R CRE-luciferase, luminescence, 24 h; GLP-1R form is constitutively active. Potency, µM (titrated, usually from 38.3 µM), without a hit: top-dose activity change, negative = inhibition, usual class: inhibitors. 1.6% of 410,000 active. AID 624417; note: potency is the fitted concentration of half-maximal effect; % is set by controls: 0 for no effect and ±100 for the full control effect; nearly all actives have a fitted effect of over 55% in size
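Luminescence readout: a drop in cAMP-driven luciferase signal flags inverse agonism at a constitutively active GLP-1R stably expressed in HEK293. Compound exposure lasted 24 hr at 37 deg C, 5% CO2.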
The depositor's hits bear a star; ? = inconclusive; . = no result shown; ! = not active in a repeat. Sampled rows, rich in hits. Any-hit rate of the full collection: about 4.3%. Unless noted, calls come from the whole dose curve; as a rule, active = well fitted curve in the direction sought with a large enough effect; inconclusive = small, poorly fitted or top-dose-only effect, or another doubt; inactive = no such curve, though single readings can be large; an effect the other way counts as inactive or inconclusive.

SMILES	D3 ag	GLP-1R agonist	D3 antag	GLP1R inv ag
CCOC(=O)c1[nH]c2ccccc2c1NC(=O)c1ccccc1F	-3.0	2.6%	.	?
Cc1cccc(CNC(=O)c2sc(=O)n(Cc3c(C)cccc3C)c2C)c1	-9.8	12.6%	-89.6*	?
CCCN1C(=O)/C(=C2\SC(N3CCCCC3)=NC2=O)c2ccccc21	-2.1	17.9%	31.2	1.0%
Cc1ccc(Cc2nc3ccccc3nc2SCC(=O)NCCc2ccccc2)cc1	7.6	0.2%	.	-3.3%
OCCN1CCN(c2nc(-c3ccccc3)c3cc(Cl)ccc3n2)CC1	-14.0	-19.8%	0.0	3.55µM*
CN(c1ccccc1)S(=O)(=O)c1ccc(NC(=O)c2ccccc2)cc1	-14.7	0.5%	6.2	10µM*
COc1cccc(CN(C)Cc2nc(Cc3ccccc3Cl)no2)c1	-15.3	5.2%	3.4	?
O=C(NC(=S)Nc1ccc(CN2CCOCC2)cc1)c1ccc([N+](=O)[O-])cc1Cl	-16.4	14.7%	-78.4*	-25.7%
CCOC(=O)c1cc(-c2ccccc2)n(-c2cccc(C(=O)Nc3cccc(F)c3)c2)c1C	-3.5	.	.	?
CC1=C(C(=O)Nc2ccc(Cl)cc2)C(C(C)C)n2nc(SCc3cccc(C)c3)nc2N1 (configuration not stated)	3.7	-0.8%	.	-14.7%
CC(=O)c1ccc(OCC(O)CN2CCOCC2)cc1 (configuration not stated)	-3.9	-5.5%	-7.0	10.8%
CN1CCc2nc(SCC(=O)Nc3cccc(F)c3)c(C#N)c(-c3cccs3)c2C1	-27.1	-1.1%	-50.3*	0.0%
O=C(CN1CCC(n2nnc3cc(F)ccc32)CC1)N1CCCc2ccccc21	0.1	3.2%	-53.7*	-24.0%
Cc1ccc(Cl)cc1NC1=C/C(=N\S(=O)(=O)c2cccs2)c2ccccc2C1=O	-35.9	-11.3%	-108.4*	1µM*!
COc1cc(C(CCN2CCCCC2)c2c(OC)cc(OC)c3c(-c4ccccc4)cc(=O)oc23)cc(OC)c1OC (configuration not stated)	0.0	12.9%	-8.6	?
CCCNC(=O)c1c(NC(=O)c2ccccc2)sc2c1CCC(C(C)(C)C)C2 (configuration not stated)	-5.4	.	.	-0.5%
Cc1ccc(S(=O)(=O)Nc2ccc3c(c2)nc(CCN2CCCC2)n3C)cc1	-13.5	8.5%	-57.3*	18.4%
CN(CCCNC(=O)c1cccn2c(=O)c3ccccc3nc12)Cc1ccccc1	-57.1	8.8%	-55.7*	0.0%
CCn1ccnc1CNC(=O)c1ccc2oc(CCCc3ccccc3)nc2c1	-15.3	-1.4%	-51.4*	?
CC1CCCN(CCC(=O)c2ccccc2)C1 (configuration not stated)	0.6	4.9%	-7.5	-8.5%
Cc1cccc(C)c1NC(=O)C(c1ccccc1OC(F)(F)F)N1CCN(C/C=C/c2ccccc2)CC1 (configuration not stated)	-14.8	-1.0%	-63.3*	?
CC(=O)Nc1ccc(NC(=O)c2nc(S(=O)(=O)Cc3cccc(C)c3)ncc2Cl)cc1	-27.9	-4.0%	-74.7*	?
CCCN(Cc1nc(-c2ccc(Cl)cc2)no1)CC1CCCO1 (configuration not stated)	5.7	3.4%	14.7	?
COc1ccc(Cc2nnc(NC(=O)c3ccc(OC)c(OC)c3)s2)cc1OC	41.7*	7.6%	7.1	44.6%
CC(C)(C)NC(=O)CSc1ncnc2c1nnn2Cc1ccccc1Cl	-4.8	-11.3%	0.0	3.98µM*
SMILES	D3 ag	GLP-1R agonist	D3 antag	GLP1R inv ag
O=C(c1ccc(Br)cc1)C(CN1CCOCC1)c1ccccc1 (configuration not stated)	-42.6	-5.8%	-87.8*	?
Cc1cc(-c2nnc(SCC(=O)N3C(C)CCCC3C)o2)no1 (configuration not stated)	0.6	-8.5%	-7.3	15.7%
CCOc1ccc(C(=O)Nc2ccc3nc(SCC(=O)N4CCOCC4)sc3c2)cc1	6.8	.	.	3.7%
O=C(CCn1c(=O)oc2ccccc21)N1CCN(c2ccccc2F)CC1	30.6*	-14.7%	-9.2	-2.8%
C=CCc1ccc(OCCCN2CCCC(C)C2)c(OC)c1 (configuration not stated)	-8.7	-7.7%	-78.8*	0.0%
CC(=O)c1cccc(NC(=O)c2ccc(-n3c(C)nnc3C)cc2)c1	5.0	.	.	6.2%
CCN(CC)c1ccc(C(=C2C=CC(=[N+](CC)CC)C=C2)c2ccccc2)cc1	-15.7	-5.4%	-104.5*	?
O=C(N/N=C/c1cc([N+](=O)[O-])ccc1N1CCCCCC1)c1ccccn1	0.3	3.7%	-5.5	-28.2%
COc1cc(OC)c(NS(=O)(=O)c2c(C(=O)N3CCCCCC3)c(C)n(C)c2C)cc1Cl	2.4	.	.	6.8%
O=C(Nc1cccc(C(F)(F)F)c1)c1ccc2snnc2c1	-2.6	-6.5%	.	7.0%
Cc1ccc(C)c(NC(=O)C(Cc2ccccc2)N2Cc3ccccc3C2=O)c1 (configuration not stated)	-17.6	.	.	?
OC(c1ccccc1)c1nc2ccccc2n1Cc1c(F)cccc1Cl (configuration not stated)	4.9	.	.	?
CCCCCCCCN1[C@@H](CC(=O)OCC)c2ccc(C(F)(F)F)cc2S1(=O)=O	12.9	-3.5%	1.5	10µM*
CN(c1ccccc1)S(=O)(=O)c1cccc(C(=O)NCC(=O)Nc2ccc(F)c(F)c2F)c1	-2.9	-6.1%	-1.4	?
CN1C2CCC1/C(=C\c1ccc(F)cc1)C(=O)/C2=C/c1ccc(F)cc1	0.1	0.1%	?	2.2%
COc1ccccc1/C=C/C(=O)OC(C)CN1CCCCC1 (configuration not stated)	-13.6	-0.5%	-59.7*	-33.9%
COc1ccc(C(=O)NCCc2nc3cc([N+](=O)[O-])ccc3n2C)cc1	-20.6	-6.6%	-112.6*	7.6%
COc1ccc(C(CNC(=O)c2cccc(S(=O)(=O)N(C)c3ccccc3)c2)N2CCCC2)cc1 (configuration not stated)	-24.7	7.3%	-66.0*	?
CN1CCC(N(C)C(=O)c2cc(-c3ccccc3Cl)nc3ccccc23)CC1	-11.3	1.4%	-59.5*	?
CCCOc1ccc(F)cc1-c1cc(C(=O)NC(C)C)[nH]n1	6.4	-4.1%	-9.7	-24.3%
Cc1scc(C(=O)Nn2cnnc2)c1-c1ccccc1	-13.2	-13.0%	-54.7*	4.8%
NC(=S)Nc1cc2ccccc2c2ccccc12	-2.6	-8.6%	-63.5*	-20.6%
Cc1ccc(Nc2nc(NCc3ccco3)c3ccccc3n2)cc1	-10.4	4.3%	0.3	2.51µM*
Cc1ccc(NC(=O)CN2C(=O)CCc3cc(S(=O)(=O)N4CCOCC4)ccc32)cc1F	-3.8	.	.	-9.5%
CCC(=O)OC(OP(=O)(CCCCc1ccccc1)CC(=O)N1C[C@H](C2CCCCC2)C[C@H]1C(=O)O)C(C)C (some centres not stated)	11.9	.	.	.
COc1ccc(C(=O)N[C@H](C(=O)NCc2ccco2)C(C)C)cc1	-0.8	-5.1%	0.9	-9.0%
CCOC(=O)C1=C(CN2CCC(C)CC2)NC(=O)NC1c1ccc(Cl)cc1 (configuration not stated)	2.4	17.8%	-86.0*	0.0%
CC1CCCC(C)N1C(=O)CSc1nnc(C2CCCCC2)o1 (configuration not stated)	-17.0	0.1%	-23.5	3.16µM*
